Experimental data as given in PubChem BioAssay (EPA / NIEHS).
Inconclusive results are not listed. Some compounds were tested as several samples or in several runs, with calls that do not always agree. Calls of active or inactive are those of the source. The calls were made as follows, unless noted: active = hit-call score of the fitted dose curve at least 0.9, where 1 is the maximum; inconclusive = response in the unintended direction; inactive = score below 0.9.

Legend:
TIMP1, TIMP1 (gene 7076) = test: LTEA_HepaRG_TIMP1: Life Technologies and Expression Analysis (LTEA) Assay for TIMP1 using HepaRG (AID 2283534; active = hit-call score of the fitted dose curve at least 0.9, where 1 is the maximum; inactive = score below 0.9); conditions: mRNA level, 48 h; actives raise or lower the signal
In short: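 Bidirectional change in TIMP1 transcript versus 0.5% DMSO, measured by TaqMan qRT-PCR with three housekeeping genes for normalization. HepaRG human liver cells dosed 48 h in duplicate, top concentration 100 uM with half-log dilutions.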

[1] = read-out: Thyroid Hormone Responsive (THRSP), THRSP (gene 7069); test: LTEA_HepaRG_THRSP: Life Technologies and Expression Analysis (LTEA) Assay for Thyroid Hormone Responsive (THRSP) using HepaRG (AID 2283536; active = hit-call score of the fitted dose curve at least 0.9, where 1 is the maximum; inactive = score below 0.9); conditions: mRNA level, 48 h; actives raise or lower the signal
In short: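 mRNA induction or loss relative to 0.5% DMSO vehicle was fitted bidirectionally across an eight-point curve whose highest exposure was 100 uM. Human HepaRG liver cells received chemicals in duplicate over 48 h before RNA extraction.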

[2] = read-out: Cellular tumor antigen p53 (Homo sapiens) (UniProt P04637); test: LTEA_HepaRG_TP53: Life Technologies and Expression Analysis (LTEA) Assay for Tumor Protein P53 (TP53) using HepaRG (AID 2283537; active = hit-call score of the fitted dose curve at least 0.9, where 1 is the maximum; inactive = score below 0.9); conditions: mRNA level, 48 h; actives raise or lower the signal
In short: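 TP53 transcript measured by qRT-PCR, normalized to three housekeeping genes, after 48 h treatment of human HepaRG cultures with chemicals from 100 uM downward in half-log steps (0.5% DMSO vehicle, serum-free induction medium). Up- or down-regulation fitted against DMSO.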

[3] = read-out: UDP glucuronosyltransferase (UGT1A1), UGT1A1 (gene 54658); test: LTEA_HepaRG_UGT1A1: Life Technologies and Expression Analysis (LTEA) Assay for UDP glucuronosyltransferase (UGT1A1) using HepaRG (AID 2283538; active = hit-call score of the fitted dose curve at least 0.9, where 1 is the maximum; inactive = score below 0.9); conditions: mRNA level, 48 h; actives raise or lower the signal
In short: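 Human liver HepaRG cultures receive test chemical for 48 h, up to 100 uM in 0.5% DMSO, with phenobarbital induction controls. UGT1A1 mRNA is measured by qRT-PCR and normalized to ACTB, GAPDH and POLR2A.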

[4] = read-out: UDP glucuronosyltransferase (UGT1A6), UGT1A6 (gene 54578); test: LTEA_HepaRG_UGT1A6: Life Technologies and Expression Analysis (LTEA) Assay for UDP glucuronosyltransferase (UGT1A6) using HepaRG (AID 2283539; active = hit-call score of the fitted dose curve at least 0.9, where 1 is the maximum; inactive = score below 0.9); conditions: mRNA level, 48 h; actives raise or lower the signal
In short: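 Expression was quantified by TaqMan qRT-PCR on Fluidigm arrays with ACTB/GAPDH/POLR2A normalization and bidirectional fitting against 0.5% DMSO. HepaRG cells (~100,000/well) were treated in duplicate for 48 h at eight half-log concentrations up to 100 uM in serum-free induction medium.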

[5] = read-out: X-box binding protein 1 (XBP1), XBP1 (gene 7494); test: LTEA_HepaRG_XBP1: Life Technologies and Expression Analysis (LTEA) Assay for X-box binding protein 1 (XBP1) using HepaRG (AID 2283540; active = hit-call score of the fitted dose curve at least 0.9, where 1 is the maximum; inactive = score below 0.9); conditions: mRNA level, 48 h; actives raise or lower the signal
In short: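 XBP1 transcript by qRT-PCR (housekeeping-normalized: ACTB, GAPDH, POLR2A) after 48 h chemical treatment of HepaRG cells, 8-point half-log series topping at 100 uM, vehicle 0.5% DMSO. Gain and loss of signal fitted relative to DMSO.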

[6] = LTEA_HepaRG_LDH_cytotoxicity: Cytotoxicity Assessment in the Life Technologies and Expression Analysis (LTEA) Assay (AID 2283563);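 as to AC50: LDH activity released into spent culture medium as a marker of cell death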
In short: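 LDH release into culture medium read after 48 h chemical treatment of HepaRG cells. Duplicate wells, eight-point half-log series topping at 100 uM, 0.5% DMSO vehicle and baseline.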

[7] = TOX21_p53_BLA_p2_viability: Viability Assessment in the Tox21 HCT-116 p53 Agonism Beta-lactamase Assay, Phase 2 (AID 2283591);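 also: compound exposure lasted 16 h at 37 °C; actives lower the ATP signal meaning cytotoxicity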
In short: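 Cytotoxicity readout: CellTiter-Glo ATP luminescence, 30 min at room temperature, after the beta-lactamase read. Cells were HCT116 exposed 16 h at 37C to compounds pin-transferred at 217-fold dilution from DMSO stocks.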

[8] = molecular target: Cellular tumor antigen p53 (Homo sapiens) (UniProt P04637); test: TOX21_p53_BLA_p2_ratio: Tox21 HCT-116 p53 Agonism Beta-lactamase Assay, Ratio, Phase 2 (AID 2283592)
In short: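 Gain-of-signal p53 agonism was scored from the beta-lactamase FRET ratio (460/530 nm, 405 nm excitation) in HCT116 cells treated 16 h at 37C, 5% CO2, with DMSO serving as negative control and baseline.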

[9] = TOX21_p53_BLA_p3_viability: Viability Assessment in the Tox21 HCT-116 p53 Agonism Beta-lactamase Assay, Phase 3 (AID 2283593);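 also: cells exposed to compound for 16 h before reading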
In short: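 Cellular ATP was quantified by CellTiter-Glo luminescence, read after 30 min at room temperature. Beforehand, HCT116 cells (4000/well) received compound 5 h post-seeding, 217-fold diluted from DMSO, then incubated 16 h at 37C.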

[10] = TOX21_p53_BLA_p5_viability: Viability Assessment in the Tox21 HCT-116 p53 Agonism Beta-lactamase Assay, Phase 5 (AID 2283600)
In short: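 After the 460/530 nm beta-lactamase measurement, the wells received an ATP-detection luciferase reagent; signal was read 30 min later at RT. Compound treatment lasted 16 h on cells pre-incubated 5 h post-seeding.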

[11] = Tanguay_ZF_120hpf_MORT_legacy: (Legacy) Oregon State University Tanguay Lab 120 Hour Post-fertilization zebrafish Assay for Mortality (AID 2283633)
In short: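 Static waterborne exposure from 6 to 120 hpf at 28C of single dechorionated wild-type (5D) embryos per well, 0.64% DMSO final. Death recorded present/absent by brightfield at 24 and 120 hpf.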

[12] = Tanguay_ZF_120hpf_YSE_legacy: (Legacy) Oregon State University Tanguay Lab 120 Hour Post-fertilization zebrafish Assay for Yolk Sac Edema (AID 2283634);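 as to AC50: actives raise the incidence of yolk sac edema above the DMSO baseline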
In short: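 Presence or absence of yolk sac edema was recorded at 120 hpf in surviving larvae. These were wild-type Tropical 5D embryos, chorion removed at 4 hpf, held in static exposure at 28C from 6 hpf with 0.64% DMSO vehicle.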

[13] = Tanguay_ZF_120hpf_AXIS_legacy: (Legacy) Oregon State University Tanguay Lab 120 Hour Post-fertilization zebrafish Assay for Body Axis Malformation (AID 2283635);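 as to AC50: potency for an increased fraction of larvae scored with body axis malformation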
In short: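 Binary scoring of axis defects at 120 hpf under brightfield, fitted positive versus DMSO. Tropical 5D embryos, chorion removed by pronase at 4 hpf, were singly exposed in sealed, dark plates at 28C from 6 hpf; DMSO 0.64% final.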

[14] = Tanguay_ZF_120hpf_EYE_legacy: (Legacy) Oregon State University Tanguay Lab 120 Hour Post-fertilization zebrafish Assay for Eye Malformation (AID 2283636)
In short: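 Read-out is binary presence or absence of eye malformation, scored by brightfield microscopy at 120 hpf. Single larvae were exposed from 6 hpf in embryo medium containing 0.64% DMSO, with DMSO as baseline.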

[15] = molecular target: Cellular tumor antigen p53 (Homo sapiens) (UniProt P04637); test: TOX21_p53_BLA_p5_ratio: Tox21 HCT-116 p53 Agonism Beta-lactamase Assay, Ratio, Phase 5 (AID 2283599)
In short: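 Beta-lactamase reporter ratio (blue 460 nm over green 530 nm, 405 nm excitation) after 2 h CCF4-AM loading, in HCT-116 cells exposed 16 h at 37 C to compounds pinned at 217-fold dilution. Increases relative to DMSO baseline scored.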

[16] = TOX21_p53_BLA_p4_viability: Viability Assessment in the Tox21 HCT-116 p53 Agonism Beta-lactamase Assay, Phase 4 (AID 2283597);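 also: hits lower the luminescence signal meaning cytotoxicity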
In short: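 Following a 16 h exposure at 37C, the treated HCT116 wells were first read for the FRET ratio. They were then lysed with CellTiter-Glo, and ATP luminescence was recorded after 30 min at room temperature.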

[17] = molecular target: Cellular tumor antigen p53 (Homo sapiens) (UniProt P04637); test: TOX21_p53_BLA_p4_ratio: Tox21 HCT-116 p53 Agonism Beta-lactamase Assay, Ratio, Phase 4 (AID 2283601)
In short: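 Signal is the blue/green (460nm/530nm) ratio of cleaved versus uncleaved CCF4-AM substrate, read after 2 h substrate loading. Cells were HCT116 carrying the p53-responsive beta-lactamase reporter, dosed 16 h at 37C, 5% CO2; CellTiter-Glo measured in parallel.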

[18] = molecular target: Cellular tumor antigen p53 (Homo sapiens) (UniProt P04637); test: TOX21_p53_BLA_p3_ratio: Tox21 HCT-116 p53 Agonism Beta-lactamase Assay, Ratio, Phase 3 (AID 2283596)
In short: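 HCT116 p53-bla cells (4000/well) given compound in DMSO (217-fold dilution) after 5 h, incubated 16 h at 37C. CCF4-AM substrate 2 h at room temperature; 460/530 nm emission ratio, gain fitted against DMSO.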

Measured: AC50

Chain of Cellular tumor antigen p53 (Homo sapiens) (P04637 whole entry, looked up): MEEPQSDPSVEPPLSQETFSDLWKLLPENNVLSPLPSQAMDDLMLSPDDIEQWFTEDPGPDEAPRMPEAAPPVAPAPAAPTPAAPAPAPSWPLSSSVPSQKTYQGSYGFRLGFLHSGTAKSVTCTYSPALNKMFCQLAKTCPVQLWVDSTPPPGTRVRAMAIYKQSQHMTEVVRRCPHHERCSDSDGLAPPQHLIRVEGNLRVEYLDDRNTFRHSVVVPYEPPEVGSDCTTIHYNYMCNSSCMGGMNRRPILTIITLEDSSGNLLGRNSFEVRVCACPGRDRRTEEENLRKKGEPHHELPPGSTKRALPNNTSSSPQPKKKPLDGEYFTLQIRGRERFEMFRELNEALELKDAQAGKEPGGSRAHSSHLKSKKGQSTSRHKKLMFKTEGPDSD

Cc1c(F)c(F)c(COC(=O)C2C(/C=C(\Cl)C(F)(F)F)C2(C)C)c(F)c1F (configuration not stated)
active: [12] 1.79 µM | [13] 3.4 µM | [14] 3.05 µM
not listed: [15] | [16] | [17] | [18]
inactive: all other assays above

O=C(Nc1ccccc1)Nc1ccnc(Cl)c1
active: TIMP1, TIMP1 (gene 7076) 74.9 µM | [2] 74 µM | [3] 79.6 µM | [5] 72.1 µM | [6] 39.4 µM
inactive: [1] | [7] | [9] | [15] | [10] | [12] | [13]

CCCCNC(=O)OCC#CI
inactive: TIMP1, TIMP1 (gene 7076) | [2] | [6] | [7] | [9] | [15] | [10] | [12] | [13] | [14]
active: [1] 50 µM | [3] 24.9 µM | [5] 50 µM | [15] 78.1 µM

Fc1ccc(Oc2ccnc3cc(Cl)cc(Cl)c23)cc1
active: [1] 76.2 µM | [3] 13.3 µM | [15] 88.9 µM
not listed: [4] | [8] | [11] | [16] | [17] | [18]
inactive: all other assays above

COC(=O)C(C)Oc1ccc(Oc2ccc(Cl)cc2Cl)cc1 (configuration not stated)
inactive: TIMP1, TIMP1 (gene 7076) | [2] | [5] | [6] | [7] | [15] | [12] | [13] | [14]
active: [1] 40 µM | [3] 20.7 µM

C#CCOS(=O)OC1CCCCC1Oc1ccc(C(C)(C)C)cc1 (configuration not stated)
active: TIMP1, TIMP1 (gene 7076) 26.5 µM | [2] 58.4 µM | [3] 27.5 µM | [6] 29.3 µM
inactive: [1] | [5] | [7] | [9] | [15] | [10] | [12] | [13]

CCOc1cc(Oc2ccc(C(F)(F)F)cc2Cl)ccc1[N+](=O)[O-]
active: [1] 21.7 µM | [2] 14 µM | [3] 5.1 µM
not listed: [4] | [8] | [14] | [15] | [18]
inactive: all other assays above

O=C(O)c1nc(Cl)ccc1Cl
not listed: [4] | [8] | [11] | [16] | [17] | [18]
inactive: all other assays above

COP(N)(=O)SC (configuration not stated)
not listed: [4] | [8] | [13] | [14] | [16] | [17]
inactive: all other assays above

CNC(=O)ON=CC(C)(C)SC
active: [12] 3.47 µM | [13] 2.31 µM
not listed: [4] | [11] | [16] | [17] | [18]
inactive: all other assays above

CON(C)C(=O)Nc1ccc(Cl)c(Cl)c1
active: [1] 11.4 µM | [2] 69.8 µM | [3] 32.5 µM
not listed: [4] | [8] | [16] | [17] | [18]
inactive: all other assays above

CC(C)(C)c1ccc(CSc2cnn(C(C)(C)C)c(=O)c2Cl)cc1
inactive: [3] | [7] | [15] | [10] | [12] | [13] | [14]
active: TIMP1, TIMP1 (gene 7076) 26.9 µM | [1] 9.85 µM | [2] 2.82 µM | [5] 2.71 µM | [6] 3.02 µM | [8] 0.0143 µM

COC(=O)c1ccccc1C(=O)OC
not listed: [4] | [7] | [8] | [16] | [18]
inactive: all other assays above
